# A selection: hits, their analogues and other compounds. The true share with any hit is near 27%.
# CYP2C9 activ = human CYP2C9 activators, primary screen, biochemical, luminescence; 96,000 tested, 1.4% active; activation factor at 5 µM; recombinant CYP2C9, luciferin-H conversion; stronger effect = higher value; factor 1 = untreated enzyme, 0 = blocked; Cytochrome P450 2C9 (Homo sapiens), P11712;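 active = activation factor of 2 or more for CYP2C9 at a 5 µM dose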;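 also: 0 = sulfaphenazole-blocked wells and 1 = vehicle-only wells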
# CYP2C19 inh = blockers of cytochrome P450 2C19 activity – biochemical, luminescence, ADME assay, primary screen. 96,000 tested, 21% active. inhibition, % at 5 µM. CYP2C19 Supersomes, luciferin-H EGE luminescence, 30 min. P33261;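 active = CYP2C19 inhibition above a set limit at 5 µM in the primary screen, cut at about 50% in these data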;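 also: plate controls were negative control wells for no effect and 2.5 mM tranylcypromine positive control for full effect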
# CYP2C19 act = human CYP2C19 activators, primary screen, biochemical, luminescence. recombinant CYP2C19, luciferin-H EGE luminescence; stronger effect = higher value; 0 = fully inhibited enzyme, 1 = untreated enzyme. activation factor at 5 µM. 96,000 tested, under 10 active;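 active = activation factor of at least 2 at 5 µM in the primary screen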;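 also: 0 = wells with 2.5 mM tranylcypromine and 1 = vehicle-only wells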
# PTK2B oligo ant = antagonists of Pyk2 self-association, primary screen, Q293 cells, FERM NanoBiT luminescence, HTS. stronger effect = lower value. z-score (the deposit names both 25 µM and 10 µM). 99,000 tested, 0.83% active. Protein-tyrosine kinase 2-beta (Homo sapiens), Q14289;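 active = Z-score of -3 or lower, scaled per plate to the spread of control and sample wells; inactive = z-score above -3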;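 also: negative z-score means lost luminescence so less FERM oligomerization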
# Cav32 inh = Cav3.2 calcium influx blockers – cell-based, Fluo-4 calcium fluorescence, FDSS, MLSMR library, primary screen | Voltage-dependent T-type calcium channel subunit alpha-1H (Homo sapiens), O95180 | Cav3.2-expressing cells; stronger effect = lower value | B-score at 10 µM | 100,000 tested, 4% active;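 active = single-dose well whose peak fluorescence ratio is a statistical outlier from its plate by either plate-standardised score or position-corrected B-score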
# CYP2C9 inh = blockers of cytochrome P450 2C9 activity – biochemical, luminescence, ADME assay, primary screen. P11712. CYP2C9 Supersomes, luciferin-H conversion. inhibition, % at 5 µM. 96,000 tested, 20% active. AID 777, 2007;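 active = blocking of liver enzyme CYP2C9 beyond about 50% at 5 µM, limit read from the data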
# * marks the source's active call; other numbers are inactive results; . = no result shown.
SMILES,CYP2C9 activ,CYP2C19 inh,CYP2C19 act,PTK2B oligo ant,Cav32 inh,CYP2C9 inh
O=C(CSc1nc2ccccc2[nH]1)c1ccc(Cl)s1,0.1,98*,0,0.42,-2.5,92*
CS(=O)(=O)N(Cc1ccccc1)c1ccccc1C(=O)O,1.1,-18,1.2,-0.08,0.96,-12
Cc1ccc(SC(c2ccccc2)C(Cn2cncn2)C(=O)c2ccccc2)cc1 (configuration not stated),0,99*,0,-1,0.34,100*
O=C(CCCOc1ccc(Cl)cc1)N1CCCCC1,0.6,98*,0,-0.73,-0.46,40
Cc1ccc2[nH]ccc(=O)c2c1,.,.,.,.,0.17,.
Cc1ccc(C)c2[nH]c(=O)c(CN(Cc3ccc4c(c3)OCO4)Cc3nnnn3Cc3ccco3)cc12,0.2,38,0.6,1,-0.3,75*
CN(c1cccc(NC(=O)CN2C(=O)c3ccccc3S2(=O)=O)c1)S(C)(=O)=O,0.9,-20,1.2,-0.1,1.1,15
Cc1ccc(NC(=O)C2CC(=O)N(c3ccc4c5c(cccc35)CC4)C2)cc1 (configuration not stated),0.4,26,0.7,-0.11,-2.4,56*
Cc1cccc(NCCNc2cccc(C)c2)c1,0.9,47,0.5,0.13,-1.7,6
Cc1cccc(N2CCN(C(=O)CCCn3c(=S)[nH]c4cc5c(cc4c3=O)OCO5)CC2)c1C,0.4,32,0.7,-0.89,.,59*
CCOC(=O)C1=C(C)OC(N)=C(C#N)C1c1cc(OC)c2c(c1)OCO2 (configuration not stated),0.3,84*,0.2,-0.45,-0.21,66*
O=C(NCCN1CCOCC1)c1ccc2c(c1)N(Cc1ccccc1)CCS2,0.4,54*,0.5,.,-0.34,63*
COc1ccccc1-c1nc(-c2ccc(Br)cc2)no1,1.2,-1,1,0.05,-1.6,-16
CC1CCN(C(=O)Cn2c(=O)oc3ccccc32)CC1,.,.,.,0.87,.,.
CCOC(=O)N1CCC(NC(=O)CN(C)S(=O)(=O)c2cc3c(cc2Cl)NC(=O)CO3)CC1,0.4,-4,1,-0.78,0.056,56*
CC(=O)Nc1cccc(-c2nnc(SCC(=O)N3CCCCC3)n2C)c1,.,.,.,3.5,-0.0079,.
COc1ccc(OC)c(NC(=O)Nc2ccc(Cl)cc2)c1,0.9,29,0.7,-1.8,-2.5,12
CCN(CC)S(=O)(=O)c1cccc2cc(C(=O)O)c(O)cc12,0.3,4,1,-0.83,0.45,71*
c1ccc2c(c1)NC1(CCCCC1)n1c-2nc2ccccc21,0.6,20,0.8,-0.95,-2.1,36
COc1ccc(-c2c(C)nn(-c3ccccc3)c2N)cc1OC,.,.,.,-0.5,1,.
COCCNC(=O)CN(C(=O)CCC(=O)Nc1cc(C)on1)c1cccc(C)c1C,0.6,57*,0.4,-0.51,0.85,41
CCC1(CC)NC(=S)N(Nc2ccccc2)C1=O,1,30,0.7,0.53,-0.06,-3
COc1ccc(N2CCN(C(c3ccccc3OC)c3nnnn3C3CCCC3)CC2)cc1 (configuration not stated),0.2,76*,0.2,-2.9,-5.9*,77*
CN(c1ccc(C(=O)NCCSC(C)(C)C)cc1)S(C)(=O)=O,0.9,-5,1.1,2.4,1.1,11
Cc1ccc(S(=O)(=O)N2CCN(C(=O)COC(=O)c3cc(C)oc3C)CC2)cc1,0.9,-3,1,0.69,-0.2,6
SMILES,CYP2C9 activ,CYP2C19 inh,CYP2C19 act,PTK2B oligo ant,Cav32 inh,CYP2C9 inh
Cc1cc(CNC(=O)C2(C(F)(F)F)C/C(=C\Cc3ccccc3)CCCO2)nn1C (configuration not stated),.,.,.,.,0.47,.
O=C(COC(=O)c1ccc(NS(=O)(=O)c2ccc3c(c2)OCCO3)cc1)NC1CC1,0.4,15,0.9,1.4,0.14,62*
CCOC(=O)C[C@H]1c2cc(F)ccc2S(=O)(=O)N1Cc1ccc(OC)cc1,.,.,.,.,-0.055,.
Cn1nnnc1SCC(=O)N1CCN(c2ccc(Cl)cc2)CC1,0.7,-11,1.1,1.1,.,26
Cc1ccccc1CNC(=O)c1ccccc1C(=O)O,.,.,.,1.2,0.34,.
C#CC(CC)(CC)NC(=S)Nc1cccc(C(C)=O)c1,.,.,.,0.19,-0.76,.
Cc1occc1C(=O)NCc1ccc(C(=O)O)o1,1,-3,1,0.16,1.4,1
O=C(c1ccncc1)N1C2C=CC(C2)C1(C(F)(F)F)C(F)(F)F (configuration not stated),0.4,23,0.8,.,-0.0036,61*
CCOc1ccc(-n2c(SCc3nc(-c4ccc(C)cc4)no3)nnc2-c2ccncc2)cc1,0.2,80*,0.2,-0.57,-4.3*,80*
CCOc1ccc(-c2nc(C#N)c(N3CCN(Cc4ccccc4)CC3)o2)cc1,0.3,36,0.6,.,-0.49,67*
O=C(C1CCCO1)N1CCC(O)(c2ccccc2)CC1 (configuration not stated),1,19,0.8,0.32,0.036,-1
CN(C)c1ncc(S(=O)(=O)c2ccc(Cl)cc2)c(-c2ccccc2)n1,0.4,97*,0,-0.71,-1.3,60*
Clc1ccc(C2=CC(c3ccco3)n3ncnc3N2)cc1 (configuration not stated),0.9,16,0.8,-1.4,-5.6*,7
CCC(C(=O)N1CCN(c2cccc(Cl)c2)CC1)c1ccccc1 (configuration not stated),0,95*,0,-0.36,-5.3*,100*
CCCN1CN(Cc2ccco2)c2nc3ccccc3n2C1,1,11,0.9,1,0.079,2
COCCCNc1cc(C)nc2ccccc12,0.9,2,1,-0.43,0.79,5
CCOC(=O)CNC(=O)CSc1ncnc2c1cnn2Cc1ccccc1,1.1,23,0.8,-0.03,0.34,-10
COc1ccccc1-c1noc(CCC(=O)Nc2ccccc2Cl)n1,0.7,79*,0.2,0.33,-0.16,33
O=C(COc1ccc(Cl)cc1)N(Cc1ccccc1)c1ccccn1,0.5,98*,0,-1.5,-4.1,55*
CCOc1[nH]n(-c2ccc(Cl)cc2)c(=O)c1C=Nc1ccc(C)cc1,0.9,2,1,.,0.17,14
CCN(CC)C(=O)C1CCCN(c2ccc([N+](=O)[O-])cc2/C=N/NC(=O)c2cccc(O)c2)C1 (configuration not stated),0.1,89*,0.1,-1.4,0.44,93*
C[C@H]1CC[C@H]2C(=O)N[C@H](Cc3ccccc3)C(=O)N2[C@@H]1c1ccccc1,.,.,.,.,-0.089,.
